Among the data in PubChem BioAssay AID1626 (SRMLSC, 2009) are inhibition values, retold here.

The whole screen tested about 220,000 compounds, of which about 2,000 (0.91%) were called active. Inconclusive results (about 2%) are left out. Only a sample is shown. Measured potencies and affinities stand elsewhere. Unmarked numbers belong to inactive results. Rule as the data show it: inconclusive = inhibition above about 80% without an active follow-up result; inactive = below that; test concentration not stated here.

Broadly, the inhibition is the relative decrease from the control value, in per cent.

The nature of this assay: M. tuberculosis H37Rv growth inhibitors, H37Rv strain (AID 1626).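 Also: bacteria incubated seven days before Alamar blue readout; 0% = bacteria only wells and 100% = bacteria with antibiotic wells.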 The settings on record: active compounds read high, concentration not given here.
Consider `Cc1ccc(-n2[nH]c(C)c(C=Nc3ccc(S(=O)(=O)Nc4nccs4)cc3)c2=O)c(C)c1`, for which the inhibition was 45.6%.

For `CCc1nnc(NS(=O)(=O)c2ccc(N=Cc3c(C)[nH]n(-c4ccc(Cl)cc4)c3=O)cc2)s1`, the inhibition was 12.1%.

Take `COc1ccc(NC(=O)CN(Cc2ccccc2)Cc2ccccc2)cc1S(N)(=O)=O`: the inhibition was 4.02%.

As to `O=[N+]([O-])c1ccc(-c2nc(NCc3ccccc3)c3ccccc3n2)cc1`, the inhibition was -2.12%.

Consider `Cc1ccc(-c2nc(Cl)nc3ccccc23)cc1`, for which the inhibition was -2.37%.

As for `CN(Cc1ccccc1)c1nc(-c2ccc([N+](=O)[O-])cc2)nc2ccccc12`, the inhibition was 0.45%.

As for `Cc1ccc(Nc2nc(-c3ccncc3)nc3ccccc23)cc1`, the inhibition was -4.95%.

With `CC1(C(=O)N2CCN(c3ccccc3)CC2)CC1(Cl)Cl` (stereo unspecified), the inhibition is 0.45%.

For the compound `COCCCNC(=O)CSc1nc2sc(C(=O)OC)c(C)c2c(=O)n1N`, the inhibition is 7.98%.

For the compound `CN(C)C(=O)Cn1c(SCC(=O)N2CCCc3ccccc32)nc2ccccc21`, the inhibition is -5.91%.

Take `Cc1ccc(OCc2nc3c4c(ncn3n2)-c2ccccc2CC42CCCC2)cc1`: the inhibition was -1.61%.

As to `COc1ccc2c(c1)CCC/C2=N/OC(=O)c1ccccc1OC`, the inhibition is 10.5%.

`CCCSc1nc2c(=O)[nH][nH]c(=O)c2n1Cc1ccccc1`: the inhibition is -2.99%.

Regarding `CCOC(=O)N1CCN(C(=O)CSc2nnc(-c3cc(OC)ccc3OC)o2)CC1`, the inhibition was 17.1%.

Regarding `CCOC(=O)CSc1nnc(-c2ccccc2OC)o1`, the inhibition is 10.6%.

On to `O=C(Nc1ccccc1-c1nnc(SCc2ccccc2)o1)c1ccccc1`, for which the inhibition is 8.97%.

For the compound `COc1ccc(-c2nnc(SCC(=O)N3CCCCC3)o2)c(OC)c1`, the inhibition was 3.89%.

With `COC(=O)CSc1nnc(-c2ccccc2OC)o1`, the inhibition is 1.84%.

Turning to `O=C(CSc1nnc(-c2ccccc2NC(=O)c2ccccc2)o1)OC1CCCCC1`, the inhibition was 61.5%.

In the case of `C#CCNC(=O)C1=C[C@@H](C)[C@H](CCCO)[C@@H](OCC)O1`, the inhibition is -2.73%.

In the case of `O=C(CCn1[nH]c(=O)c2ccccc2c1=O)NCCO`, the inhibition was -2.07%.

For `COc1cccc(-c2nc(-c3ccc(NC(=O)c4ccncc4)cc3)no2)c1`, the inhibition is 7.98%.

For the compound `CC1(C)OC(=O)C(=NNc2ccc(Br)cc2)C(=O)O1`, the inhibition was 76.6%.

Regarding `O=C1c2ccccc2C(=O)N1CCCCN(C(=O)c1ccc([N+](=O)[O-])cc1)c1ccc(Cl)cc1`, the inhibition is -7.62%.

On to `O=C1c2ccccc2C(=O)N1CCCCN(C(=O)c1cccc([N+](=O)[O-])c1)c1ccc(Cl)cc1`, for which the inhibition was -4.65%.

In the case of `CCOC(=O)C1(CCOc2ccccc2)CCN(Cc2ccc3c(c2)OCCO3)CC1`, the inhibition is -3.31%.

As for `O=c1[nH]c(=O)n(CCOc2ccc(Cl)cc2)cc1Br`, the inhibition is -3.97%.

As for `COCCNC(=S)N1CCC(c2nc(-c3ccc(F)cc3)no2)CC1`, the inhibition was -1.41%.

Turning to `CC1=Nc2ccccc2/C1=C/c1sc(=O)n(CC(=O)N2CCCC2)c1O`, the inhibition is -8.48%.

Turning to `CC1=Nc2ccccc2/C1=C/c1sc(=S)n(-c2cccc(C(=O)O)c2)c1O`, the inhibition is 4.52%.

Take `CC(C)CN(CCC(=O)O)CC(C)C`: the inhibition was -0.69%.

On to `CCOC(=O)c1cnc(-n2nc(C)cc2C)nc1N1CC(C)OC(C)C1` (stereo unspecified), for which the inhibition was -1.14%.

For the compound `CCOC(=O)c1cnc(-n2cc(C)cn2)nc1NCc1ccc2c(c1)OCO2`, the inhibition was 59.5%.

For the compound `CCOC(=O)c1ccc(NCc2ccc3c(c2)OCO3)cc1`, the inhibition was 7.94%.

Regarding `CCOC(=O)c1cnc(-n2nc(C)cc2C)nc1NCCO`, the inhibition is 4.03%.

`CCOC(=O)c1cnc(-n2nc(C)cc2C)nc1Nc1ccccc1OC`: the inhibition is 25.4%.

`CCOC(=O)c1cnc(-n2nc(C)cc2C)nc1Oc1ccccc1F`: the inhibition was -2.19%.

Take `O=C(Cn1c(=O)n(-c2ccccc2)c(=O)c2oc3ccccc3c21)Nc1ccccc1`: the inhibition was -0.16%.

For the compound `O=C1CC(=O)CC(c2ccccc2Cl)C1`, the inhibition was -8.51%.

In the case of `CCO[C@H]1OC(C(=O)O)=C[C@@H](C(C)(C)C)[C@@H]1CCCO`, the inhibition was -7.81%.

As to `NS(=O)(=O)c1ccc(C(=O)Nc2ccc(-c3nc4cccnc4s3)cc2)cc1`, the inhibition was 9.76%.

Take `Cc1cc(C)c2c3c(cn2n1)c(=O)n(C)c(=O)n3C`: the inhibition is 4.42%.

Take `O=C(CCCSc1nc2ccccc2[nH]1)NCc1ccccc1Cl`: the inhibition was -0.81%.

With `Cc1cc2nc(CCl)cc(=O)n2[nH]1`, the inhibition was 2.54%.

Take `COCCn1cnc2c1c(=O)n(CC(=O)OCC#N)c(=O)n2Cc1ccccc1`: the inhibition was 1.32%.

Take `O=C(c1ccccc1)N1CCN(c2ccc([N+](=O)[O-])c(NCC3CCCO3)c2)CC1` (stereo unspecified): the inhibition is 3.59%.

Consider `O=C(O)CSCC(=O)NC1CCCc2ccccc21` (stereo unspecified), for which the inhibition was 0.52%.

With `O=C(COc1ccccc1)NC1CCCc2ccccc21` (stereo unspecified), the inhibition was -1.62%.

With `Cc1cc(/C=C2/NC(=O)N(Cc3ccccc3F)C2=O)c(C)n1C(C)C`, the inhibition was 7.35%.

As for `Cc1nn(C(=O)c2cccc([N+](=O)[O-])c2)c(C)c1Sc1ccccc1`, the inhibition is 0.41%.

As to `Cc1ccc(OCc2nnc(SCC(=O)c3cccc([N+](=O)[O-])c3)n2C)cc1`, the inhibition is 3.44%.

As for `COc1ccc(NC(=O)C2CCC(N3C(=O)C4C5C=CC(C5)C4C3=O)CC2)cc1` (stereo unspecified), the inhibition was -14.2%.

Consider `O=C(COc1ccc2c(c1)CCC2)NCc1ccc(Cl)cc1`, for which the inhibition is 13.4%.

Turning to `O=C(COc1ccc(-n2ccnc2)cc1)Nc1cccc(Cl)c1`, the inhibition was 3.18%.

Turning to `O=C(COc1cc(Cl)ccc1Cl)Nc1ccc2c(c1)CCC2`, the inhibition was 3.53%.

With `O=C(COc1ccc2ccccc2c1)Nc1ccc(Cc2ccncc2)cc1`, the inhibition was 11.6%.

Consider `COc1cc(NC(=O)COc2ccc(-n3ccnc3)cc2)cc(OC)c1`, for which the inhibition is 54.1%.

As to `CC(=O)c1ccc(NC(=O)COc2ccc3c(c2)OCO3)cc1`, the inhibition is 14%.

Consider `O=C(COc1ccc(Cl)cc1)NCc1ccncc1`, for which the inhibition was 0.93%.

As to `O=C(O)COCC(=O)Nc1ccc2c(c1)CCC2`, the inhibition is -2.88%.

Consider `Cc1ccc(/C=N/n2c(C)n[nH]c2=S)o1`, for which the inhibition was -0.73%.

Take `Cn1c(SCc2nc3ccccc3[nH]2)nnc1-c1cccnc1`: the inhibition was -8.31%.

Consider `Brc1ccccc1-n1nnc(-c2ccnc3ccccc23)n1`, for which the inhibition was -5.72%.

Regarding `O=C(COc1ccc2c(c1)CCC2)NCc1cccc(Cl)c1`, the inhibition was 13.9%.

For `COc1ccc(OCC(=O)Nc2cccc(OC)c2)cc1`, the inhibition was 0.47%.

Consider `O=C(COc1cccc(Cl)c1Cl)Nc1ccc2c(c1)CCC2`, for which the inhibition is -7.06%.

Consider `COC(=O)COc1cccc(NC(=O)c2ccccc2)c1`, for which the inhibition is 10.8%.

Turning to `O=C(COC(=O)c1cncc(Br)c1)Nc1ccc2c(c1)OCO2`, the inhibition was 2.32%.

As to `O=C(COC(=O)c1ccc(F)cc1F)Nc1ccc2[nH]c(=O)[nH]c2c1`, the inhibition is 0.74%.

For the compound `CCCC(=O)Nc1ccc2oc(-c3ccncc3)nc2c1`, the inhibition is 0.51%.

On to `Cc1c(Cl)cccc1NC(=O)Cn1c(-c2ccc(F)cc2)noc1=O`, for which the inhibition is -3.42%.

With `Cc1c(O)c(S(=O)(=O)c2ccccc2)c(=O)n(-c2ccccc2)c1-c1ccccc1`, the inhibition is -1.42%.

In the case of `NNC(=S)Nc1ccc(S(=O)(=O)N2CCOCC2)cc1`, the inhibition was -8.51%.

In the case of `CCCOc1ccc(C(=O)Nc2nc(C)c(Cc3ccc4c(c3)OCO4)s2)cc1`, the inhibition was 2.21%.

With `Cc1nc(NC(=O)c2ccc(Cl)cc2)sc1Cc1ccc2c(c1)OCO2`, the inhibition was -0.23%.

On to `COc1cccc(C(=O)N(Cc2nc(-c3ccc(C)cc3)no2)C(C)C)c1`, for which the inhibition was -3.98%.

With `COc1cc(/C=C/C(=O)OCC(=O)NC(=O)NC(C)C)cc(S(=O)(=O)N2CCc3ccccc32)c1OC`, the inhibition is 3.06%.

Turning to `Cc1ccccc1CSCCNC(=O)Nc1ccccc1`, the inhibition is -0.63%.

Regarding `Cc1c2c(nc3ccccc13)OCC2`, the inhibition is -16.5%.

`Cc1c2c(nc3ccccc13)CCC(C(C)(C)C)C2` (stereo unspecified): the inhibition is 6.35%.

Turning to `Nc1c(C(=O)O)cnn1-c1ccc([N+](=O)[O-])cc1`, the inhibition was -2.22%.

`O=C(Nc1ccc([N+](=O)[O-])cc1)Nc1ccc(Cl)cc1F`: the inhibition was 9.88%.

Turning to `O=C(Cc1ccc([N+](=O)[O-])cc1)Nc1ccc(Cl)cc1`, the inhibition was 3.56%.

Turning to `CCc1cccc(NC(=O)Cc2ccc([N+](=O)[O-])cc2)c1`, the inhibition was 58.6%.

Turning to `O=C(c1ccc(F)cc1)N1CCN(C2CCC(c3ccccc3)CC2)CC1` (stereo unspecified), the inhibition was 5.5%.

`CCOC(=O)c1ccc(NC(=O)CSc2nc(NC(=O)c3ccccc3)c3c(C)c(C)oc3n2)cc1`: the inhibition was 9.26%.

For the compound `COc1cc(CCN2C(=O)N[C@@H](CCc3ccccc3)C(C(C)=O)=C2C)cc(OC)c1OC`, the inhibition was -6.61%.

`CC(C)COCc1ccc(O)c2ncccc12`: the inhibition was 47.1%.

Take `OCc1ccc(O)c2ncccc12`: the inhibition was 1.86%.

Regarding `Oc1ccc(CN2CCN(Cc3ccccc3)CC2)c2cccnc12`, the inhibition was -2.63%.

For `COCc1cc(CN2CCCC2)c(O)c2ncccc12`, the inhibition was -1.29%.

For `Oc1ccc(F)c2cccnc12`, the inhibition was 44.5%.

Regarding `O=C(N/N=C/c1ccc(O)c2ncccc12)c1cccc(Br)c1`, the inhibition was -4.1%.

In the case of `CC(C)CC(c1nnnn1CC1CCCO1)N1CCN(Cc2ccc3c(c2)OCO3)CC1` (stereo unspecified), the inhibition is 0.16%.

Consider `CCN1C/C(=C/c2sccc2C)c2nc3ccccc3c(C(=O)O)c2C1`, for which the inhibition is -0.78%.

On to `Nc1nnnn1CC(=O)N/N=C/c1cc([N+](=O)[O-])ccc1Cl`, for which the inhibition was -0.24%.
